An excerpt weighted towards active compounds, which were near 3.5% of everything screened.
FBW7 activator: human FBW7 E3 ligase activation, primary screen; Q969H0; AlphaScreen FBW7–phospho-cyclin E peptide binding, activator screen; normalized activity (activation), % at 26.1 µM; hit rate 0.13% among 650,000; AID 1259310; in the data active = normalized activity above about 1.9%;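 note: purified mutant Fbw7 with reduced substrate affinity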
Target sequence (Q969H0 whole entry, looked up): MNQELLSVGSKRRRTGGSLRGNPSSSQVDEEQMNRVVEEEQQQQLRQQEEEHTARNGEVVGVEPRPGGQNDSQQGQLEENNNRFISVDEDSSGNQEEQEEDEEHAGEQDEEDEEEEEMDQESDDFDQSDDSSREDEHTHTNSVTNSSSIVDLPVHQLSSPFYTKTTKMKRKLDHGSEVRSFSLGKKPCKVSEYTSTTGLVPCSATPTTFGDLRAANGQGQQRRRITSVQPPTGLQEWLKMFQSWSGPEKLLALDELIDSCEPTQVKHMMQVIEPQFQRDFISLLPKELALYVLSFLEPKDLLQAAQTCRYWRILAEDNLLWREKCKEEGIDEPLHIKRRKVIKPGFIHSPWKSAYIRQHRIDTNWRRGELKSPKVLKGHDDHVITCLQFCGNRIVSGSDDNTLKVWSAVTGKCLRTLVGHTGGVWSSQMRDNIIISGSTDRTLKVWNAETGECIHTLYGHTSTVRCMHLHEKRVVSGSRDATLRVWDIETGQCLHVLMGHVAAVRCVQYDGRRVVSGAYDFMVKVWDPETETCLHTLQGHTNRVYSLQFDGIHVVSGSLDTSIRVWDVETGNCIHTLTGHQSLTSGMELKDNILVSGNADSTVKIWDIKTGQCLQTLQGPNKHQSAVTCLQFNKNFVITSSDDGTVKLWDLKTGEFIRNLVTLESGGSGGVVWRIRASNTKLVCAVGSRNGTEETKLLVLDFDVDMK
TEAD-YAP block: TEAD-YAP interaction inhibition; HEK-TIYL cells, TEAD-Gal4/YAP UAS-luciferase luminescence; inhibition, % at 9.12 µM; hit rate 1.4% among 640,000; AID 1259422; in the data active = inhibition above about 32%;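 note: 0% = median of test compound wells and 100% = reference inhibitor wells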
GPR151 ag: human GPR151 activation; PathHunter beta-arrestin GPR151 cells, luminescence; activation, % at 11.2 µM; hit rate 1% among 650,000; in the data active = activation above about 4.9%;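 note: 0% = median of compound wells and 100% = cells with positive control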
MITF inh: inhibitors of human MITF; hit rate 0.91% among 650,000; AlphaScreen MITF homodimerization, bead proximity signal; O75030; inhibition, % at 2.6 µM; in the data active = inhibition above about 50%;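 note: 0% = vehicle wells with protein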
* hit, by the source's call.

SMILES | FBW7 activator | TEAD-YAP block | GPR151 ag | MITF inh
CC1=CC(C)(C)N(C(=O)Nc2ccc(Cl)cc2)c2ccc(C)cc21 | 0.0 | -10.5 | -0.9 | 7.4
c1ccc(-n2cnc3c(Nc4ccc(N5CCOCC5)cc4)nc(Nc4nccc5ccccc45)nc32)cc1 | 0.0 | 43.4* | 0.9 | 16.4
COc1cccc(C2=NN3C(C2)c2cccc(OC)c2OC32CCCCC2)c1 (centres undefined) | -0.1 | 36.1* | -1.8 | 3.1
O=C(Cc1ccc2c(c1)OCO2)Nc1cc(Nc2ccccc2C2=NCCN2)c(Cl)cn1 | -0.1 | 10.4 | 0.4 | 9.1
COc1ccc(NC(c2cccnc2)c2ccc3cccnc3c2O)cc1 (centres undefined) | -2.0 | 0.6 | -0.2 | 58.9*
CCCC(=O)N(CCC)c1nnc(-c2cccnc2)s1 | 0.0 | -14.7 | -0.1 | 12.3
Fc1ccccc1-c1cc(NCCCN2CCOCC2)nc(-c2ccccn2)n1 | -0.7 | 36.5* | 1.1 | 16.8
Nc1ccc(O)c(-c2nc3cc(N)ccc3s2)c1 | -0.2 | -63.0 | -6.8 | -4.3
CC(C)n1c(Nc2ccccn2)nc2c(NCCOc3ccccc3)ncnc21 | -0.1 | -29.1 | 2.0 | -1.0
O=S(=O)(c1ccc(NC(=S)N/N=C/c2ccccc2O)cc1)N1CCOCC1 | -1.1 | 61.4* | -0.2 | 67.8*
Cc1n[nH]c(=O)nc1N/N=C/c1cc(Br)ccc1O | -0.1 | 76.0* | -2.9 | 116.5*
O=C(CCCN1C(=O)/C(=C\c2ccco2)SC1=S)NC1CCCCC1 | -0.1 | -1.0 | 0.8 | -2.1
COC(=O)C(Cc1ccccc1)NC(=O)C(Cc1ccccc1)NC(=O)OCc1ccccc1 (centres undefined) | -0.1 | 1.2 | 0.8 | -6.0
COc1cc(/C=C2/SC(=Nc3ccccc3)NC2=O)ccc1O | 0.1 | 0.1 | -0.4 | 0.8
CNC(=O)c1ccccc1Nc1cc(Nc2ccc(N3CCOCC3)cc2F)ncc1C(F)(F)F | -0.1 | 67.1* | -2.7 | 3.8
CC(=O)Nc1ccc(S(=O)(=O)N2c3ccccc3C(C)=CC2(C)C)cc1 | 0.1 | 58.1* | 0.2 | -0.1
COc1ccc(OCC(=O)Nc2ccc(-c3cc4ccccc4oc3=O)cc2)cc1 | -0.1 | 43.3* | -0.1 | -8.0
Oc1c(C(c2cccs2)N2CCOCC2)cc(Cl)c2cccnc12 (centres undefined) | -0.5 | 56.7* | -0.1 | 6.7
CC1(Cc2ccc(C(F)(F)F)o2)C(=O)Nc2ccc(-c3cccnc3)cc21 (centres undefined) | 0.6 | 40.3* | 0.8 | 2.1
O=C(O)c1cccc2c1NC(c1ccccc1[N+](=O)[O-])C1CC=CC21 (centres undefined) | -0.3 | -0.5 | 0.0 | 66.5*
CC1(CC(=O)C(C)(C)C)NN=C(c2ccccc2O)S1 (centres undefined) | 0.1 | -72.5 | 0.9 | 4.0
CNC(=O)/C(=C\c1ccc([N+](=O)[O-])cc1)NC(=O)c1ccco1 | 0.0 | 2.7 | 0.2 | 9.3
COc1ccc(C)cc1NC(=O)NCCNc1cc(-n2nc(C)cc2C)ncn1 | -0.3 | 50.5* | 0.4 | 0.4
CCOCCCNC(=O)Cn1ncn2c(cc3sc(CC)cc32)c1=O | 0.1 | -1.2 | 0.3 | -4.3
O=C(CSc1nc2ccc(Br)cc2c2nc3ccccc3n12)Nc1nccs1 | -0.1 | -4.7 | 0.5 | -0.3
SMILES | FBW7 activator | TEAD-YAP block | GPR151 ag | MITF inh
Cc1ccc(S(=O)(=O)Nc2cc3c4c(oc3cc2C)CCCC4=O)cc1 | 0.0 | 9.7 | 0.5 | 8.3
CC(C)C(C(=O)OCC(=O)c1ccc(Cl)cc1)N1C(=O)C2C3CCC(C3)C2C1=O (centres undefined) | -0.1 | 4.5 | -0.4 | 9.9
COc1ccc(CN2CCN(c3nc(Cc4ccccc4)nc4sc5c(c34)CCCC5)CC2)c(OC)c1OC | -0.1 | 3.5 | 1.7 | 4.8
NC(=O)c1ccccc1Nc1cc(NC(=O)Cc2ccc(F)c(F)c2)ncc1C(F)(F)F | 0.2 | 92.1* | 1.0 | 8.9
NC(=O)c1ccccc1Nc1cc(NC(=O)Cc2ccc(F)c(F)c2)ncc1Cl | -0.1 | 83.2* | -0.9 | 9.7
CCC(C)NC(=O)c1ccccc1NC(=O)CN(c1cccc([N+](=O)[O-])c1)S(C)(=O)=O (centres undefined) | 0.0 | 11.4 | 3.4 | -2.2
COC(=O)c1ccc2c(c1)C(=O)/C(=C/c1ccc(O)cc1)O2 | 0.2 | 52.0* | 2.4 | -0.3
CCC(=O)Nc1ccc(S(=O)(=O)N2c3ccccc3CC2C)cc1 (centres undefined) | -0.1 | 6.7 | 1.2 | -8.1
COc1ccc(CN2CCN(C3CCCC3)CC2)cc1Br | -0.1 | 2.2 | -0.8 | 23.1
C[C@@H]1NC(=O)[C@H]2CN(C(=O)c3cc(Cl)cc(Cl)c3)CCN2C1=O | -0.3 | 9.9 | 0.8 | 10.1
Cc1ccc(NC(=O)c2ccc(Cl)cc2[N+](=O)[O-])nc1 | 0.1 | 41.4* | -0.1 | 13.2
Cc1cc2c(Nc3cccc([N+](=O)[O-])c3)ncnc2s1 | 0.0 | 5.4 | 1.7 | -11.9
COc1cccc(C(=O)/C=C/Nc2ccc([N+](=O)[O-])cc2OC)c1 | -0.1 | 34.6* | 0.4 | 1.1
O=C(NCCc1nnc2n1CCN(Cc1cc3ccccc3s1)CC2)C1CCCO1 (centres undefined) | -0.1 | -9.0 | 0.4 | -5.2
Cc1ccc(-n2nnc3c(=O)n(CC(=O)N4CCCc5ccccc54)cnc32)cc1C | -0.1 | -2.2 | -0.1 | -7.2
C/C(CCc1ccccc1)=N\NC(=O)CC(=O)NC(C)C | -0.2 | -2.5 | -1.3 | -7.0
C=CCN(c1ccccc1)S(=O)(=O)c1ccc(F)c(C(=O)Nc2ccc(C(C)C)cc2)c1 | 0.2 | 35.6* | 1.1 | 15.7
O=C(CSc1nc2ccccc2[nH]1)Nc1ccc(Cl)cc1 | 0.7 | -8.5 | 0.2 | 14.4
CC1CCCCN1c1ncccc1C(=O)N1CCCC1 (centres undefined) | 0.3 | 2.7 | -1.1 | 10.1
N#Cc1cc(-c2ccnc(Nc3ccc(-n4cnc(N5CCC(O)CC5)n4)cc3)n2)ccc1N1CCC(O)CC1 | 0.0 | 49.9* | 1.3 | -3.0
Cc1ccc(Cc2cnc(NC(=O)CCc3ccc(C)o3)s2)cc1 | 0.0 | 66.9* | 0.9 | 0.4
CSc1ccc(-c2ccc3c(c2)CC(CNC(=O)c2ccncc2)O3)cc1 (centres undefined) | -0.1 | 11.4 | 0.5 | -4.3
O=C(Nc1cc(Cl)ccc1Cl)c1cc(Cl)cc(Cl)c1O | -0.1 | 56.8* | 1.1 | 2.2
Nc1[nH]ncc1-c1ccc(NC(=O)C(O)c2ccc(F)cc2)cc1 (centres undefined) | -0.1 | -10.2 | 0.7 | 14.4
CCC1=Nc2cc(C(=O)NCCCOC)ccc2Sc2ccccc21 | -0.4 | 57.3* | 0.6 | 1.6
SMILES | FBW7 activator | TEAD-YAP block | GPR151 ag | MITF inh
Cc1ccc(NC(=O)CSc2nc3ccccc3c(=O)n2NC(=O)c2ccc(F)cc2)cc1 | 0.6 | 41.3* | -3.5 | 6.7
O=C(Nc1ccncc1)c1ccc2c(c1)C(=O)N(C1CCCCC1)C2=O | -0.1 | 32.2* | -0.5 | -9.4
CCCN(CCC)C1=CC(=O)C(C)=C(C)C1=O | -0.2 | -0.1 | 0.0 | 38.7
COc1ccc(CCNc2nc(Nc3ccc4ncccc4c3)nc3nc[nH]c23)cc1 | 0.1 | 50.3* | 0.0 | 15.4
CCOC(=O)c1sc(NC(=O)CSc2nnc(CNC(=O)c3c(F)cccc3Cl)n2-c2cccc(C)c2)c(C(=O)OCC)c1C | -0.1 | -4.7 | -0.7 | -1.0
CCC(=O)NC(c1ccc(Cl)cc1)c1ccc2cccnc2c1O (centres undefined) | -1.4 | 95.0* | -0.3 | 31.9
CC(C)NC(=O)c1ccc2c(c1)N(CC(=O)NC1CCCC1)C(=O)C(C)(C)O2 | 0.1 | -4.7 | 2.5 | 7.6
